Screening results as filed in PubChem.
Sampled rows, rich in hits. Any-hit rate of the full collection: about 1.1%.
Calb FLC: C. albicans growth inhibition with fluconazole, primary screen, CaCi-2 strain, Alamar Blue fluorescence | actives 0.57% (n = 300,000) | C. albicans CaCi-2 (fluconazole-resistant clinical isolate) + fluconazole, 48 h | growth inhibition, % (no concentration beside the values);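 active = growth inhibition above about 58% in most replicates, limit read from the data, passing the limit was not always enough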;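 also: all wells also contain fluconazole at 8 µg/ml as a sub-toxic cotreatment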
TNF necrop inh: inhibitors of TNF-alpha triggered necroptosis, primary screen, cell-based, Jurkat FADD-/-, single concentration; Jurkat FADD-/- TNF necroptosis rescue, ATP luminescence, 24 h; 0 = TNF only, 100 = no-TNF cells; activation (protection from cell death), % at 10 µM; actives 0.068% (n = 220,000);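 active = activation, meaning protection from cell death, of at least 50% relative to plate controls; inactive = activation below 50%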;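 also: necroptosis triggered by 40 ng/mL TNF-alpha added together with compound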
L929 necroptosis: inhibitors of zVAD-triggered necroptosis, primary screen, L929 cells; L929 zVAD necroptosis rescue, ATP luminescence, 24 h; with zVAD 60 µM; viability rescue, % at 10 µM; actives 0.38% (n = 220,000);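 active = activation, scaled between plate controls, above about 75%, limit read from the data; inactive = activation under that limit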
HIF activator: HIF pathway transcriptional activators, primary screen, cell-based, U2OS HRE-luciferase, luminescence. actives 0.32% (n = 300,000). activation, % at 7.5 µM (by protocol). U2OS HRE-luciferase reporter; normalized: DMSO 0%, desferrioxamine 100%;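 active = mean activation of at least 10% of the iron chelator positive control signal, with at least half of replicates also reaching 10%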
Hits are given with their value; i = inactive; nt = not tested or not shown.

SMILES	Calb FLC	TNF necrop inh	L929 necroptosis	HIF activator
COc1ccc(N(CC(=O)Nc2ccc(C(N)=O)cc2)S(=O)(=O)c2ccc(C)c([N+](=O)[O-])c2)cc1	i	i	i	i
CCOC(=O)CCS(=O)(=O)c1nc(-c2ccccc2)cc(C(F)(F)F)n1	i	i	i	10
C=CCOc1ccc(/C=C2\SC(=Nc3cccnc3)NC2=O)cc1	i	i	i	84.3
CCOc1cc(/C=N/NC(=O)c2nnn(-c3nonc3N)c2C)ccc1OCc1cccc(F)c1	i	nt	nt	i
Cc1ccnc(NC(c2cccnc2)c2ccc3cccnc3c2O)c1 (centres undefined)	89.6	i	i	11.2
C[C@H](NC(=O)C1CC(=O)N(c2ccc(F)cc2)C1)C(=O)N1CCCCC1 (some centres undefined)	nt	nt	nt	i
O=C(CN(Cc1ccc(F)cc1)C(=O)CCC(=O)Nc1nccs1)NCC1CCCO1 (centres undefined)	i	nt	nt	30.8
S=C(Nc1ccc2c(c1)OCCO2)Nc1ccccc1Cl	i	nt	nt	nt
S=C1NC[C@H](CC2CCCCC2)N1CC1CCCCC1	i	i	i	i
CC(C)NC(=S)NN=C1c2ccccc2-c2ccccc21	i	i	i	26.4
Cn1cc(C(=O)N/N=C/c2c(O)ccc3ccccc23)ccc1=O	i	i	i	87.7
CCc1nnc(NC(=O)CCC(=O)N2CCN(c3cc(Cl)ccc3C)CC2)s1	i	nt	nt	i
O=C(O)CSc1cccc[n+]1[O-]	i	i	i	i
Cc1ccc(S(=O)(=O)N(C)C)cc1NC(=O)COC(=O)C1CC(=O)N(c2ccc3c(c2)OCCO3)C1 (centres undefined)	i	nt	nt	i
CCCNC(=O)c1nnsc1S(=O)c1ccc(Cl)cc1 (centres undefined)	i	i	i	i
C/C(=N\NC(=O)c1ccn(C)n1)c1ccc(NC(=O)C2CCCC2)cc1	i	i	i	i
Cc1ccc(C)c(N2C(=O)CC(Cc3ccc(Br)cc3)C2=O)c1 (centres undefined)	i	nt	nt	i
CC(=O)c1cnc(Nc2ccccc2)s1	i	i	i	i
COc1ccc(C(=O)NNC(=O)c2ccc(C)cc2)cc1S(=O)(=O)N1CCCC1	i	i	i	i
CC1CCC(C(=O)c2c(O)c3ccccc3oc2=O)CC1 (centres undefined)	108.4	i	i	i
COCCNC(=O)c1c(CSc2ccc(Cl)cc2)noc1C(=O)NCc1ccccc1	i	nt	nt	i
N#CC1(NC(=O)COc2ccc3ccc(=O)oc3c2)CCCCC1	i	nt	nt	i
CC(=O)c1cccc(NC(=O)CSC(=O)c2ccccc2)c1	i	i	i	30
Cc1cc(-c2cc(C(=O)O)c3ccccc3n2)c(C)s1	80	i	i	i
Cc1cccc(-c2c3c(nc4c2c(=O)n(C)c(=O)n4C)-c2ccccc2C3O)c1 (centres undefined)	i	nt	nt	i
SMILES	Calb FLC	TNF necrop inh	L929 necroptosis	HIF activator
Oc1ccc(Br)cc1-c1cc(-c2ccccc2)n[nH]1	i	i	i	i
O=C(Nc1cc(F)cc(F)c1)c1ccc(NCCc2ccccc2)c([N+](=O)[O-])c1	i	i	i	i
Cc1ccc(S(=O)(=O)c2c(C)nn(C(C)(C)C)c2OC(=O)c2ccc(Br)o2)cc1	87	i	i	i
Cn1nnnc1N=N/C(=N/Nc1ccccc1)c1ccccc1	i	i	i	181.9
Oc1ccc(N=Nc2ccc3c(c2)OCCO3)c2cccnc12	100.4	i	i	14.3
Cc1ccc(NC(=S)NC2CCSc3ccccc32)cc1C (centres undefined)	i	nt	nt	i
O=C(Nc1cccc(-c2cn3ccccc3n2)c1)c1ccccc1	i	i	i	i
CC1CCc2c(sc(NC(=O)c3nc4ncccn4n3)c2C#N)C1 (centres undefined)	i	i	i	i
CCCCN(C)CCNC(=O)c1ccc(Cn2c(=S)[nH]c3ccc(Br)cc3c2=O)cc1	i	i	i	i
O=c1[nH]n2c(C(F)(F)F)cc(C3CC3)nc2c1N=Nc1ccccc1	88.4	i	i	i
COc1ccc(C(=O)Nc2ccc(-c3ccc(C)o3)cc2)cc1S(=O)(=O)N1CCOCC1	i	i	84	i
O=C(Nc1ccccc1N1CCOCC1)c1cc(F)cc(F)c1	97.1	i	i	i
O=C1CC(/C=C/c2ccccc2)=Nc2ccccc2N1	i	i	i	i
Cn1nccc1C(=O)N/N=C/c1c(O)ccc2ccccc12	i	nt	nt	101.1
Nc1cc(Cl)nc(N/N=C/c2c(O)ccc3ccccc23)n1	i	i	i	12.9
O=C(Cn1cnc(S(=O)(=O)N2CCCC2)c1)Nc1ccc(OC(F)(F)F)cc1	i	nt	nt	i
